Read-out in test [1]: TIMP metallopeptidase inhibitor 1 (TIMP1), TIMP1 (gene 7076)
Briefly: BSK_hDFCGF_TIMP1: BioMAP Diversity Plus: hDFCGF Assay for TIMP metallopeptidase inhibitor 1 (TIMP1) Biomarker Activity (AID 2283062). The following applies: primary human foreskin fibroblasts; actives raise or lower the signal. An outline of the steps:
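Human skin fibroblasts (primary), hDFCGF system; compound exposure 24 h; TIMP-1 by ELISA; bidirectional fit vs DMSO negative control; overt cytotoxicity by SRB in parallel wells.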

Read-out in test [2]: Monokine induced gamma interferon (MIG), CXCL9 (gene 4283)
Briefly: BSK_hDFCGF_MIG: BioMAP Diversity Plus: hDFCGF Assay for Monokine induced gamma interferon (MIG) Biomarker Activity (AID 2283063). Conditions: primary human foreskin fibroblasts; actives raise or lower the signal. An outline of the steps: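 Chemicals were added to primary human foreskin fibroblast cultures, which were sampled 24 h later. MIG levels were then quantified by ELISA and responses fitted in both directions relative to DMSO.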

Read-out in test [3]: Intercellular Adhesion Molecule 1 (ICAM1), ICAM1 (gene 3383)
Briefly: BSK_KF3CT_ICAM1: BioMAP Diversity Plus: KF3CT Assay for Intercellular Adhesion Molecule 1 (ICAM1) Biomarker Activity (AID 2283067). The following applies: primary human keratinocytes with fibroblasts; actives raise or lower the signal. An outline of the steps: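 ICAM-1 levels are measured by ELISA 24 h after dosing a primary human co-culture of keratinocytes and foreskin fibroblasts. Activity in either direction is fitted relative to DMSO vehicle.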

Read-out in test [4]: Interferon-gamma inducible Protein 10 (IP10), CXCL10 (gene 3627)
Briefly: BSK_KF3CT_IP10: BioMAP Diversity Plus: KF3CT Assay for Interferon-gamma inducible Protein 10 (IP10) Biomarker Activity (AID 2283068). The following applies: primary human keratinocytes with fibroblasts; actives raise or lower the signal. Summed up:
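KF3CT co-culture (keratinocytes + foreskin fibroblasts), 24 h compound, IP-10 by ELISA; bidirectional fit vs DMSO baseline.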

A short description of test [5]: BSK_KF3CT_SRB: Viability Assessment in the BioMAP Diversity Plus: KF3CT Assay (AID 2283069).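 Also: total protein by sulforhodamine B staining as a cytotoxicity measure; read 24 h after compound addition; fitted for both signal gain and loss against DMSO baseline.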 Conditions: primary human keratinocytes with fibroblasts. Summed up: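 Human keratinocyte and foreskin fibroblast co-culture exposed to chemical for 24 h. Total protein measured in parallel cultures by 0.1% sulforhodamine B staining after 10% TCA fixation, read at 560 nm; bidirectional fit relative to DMSO.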

Read-out in test [6]: Interleukin-1 alpha (IL1a), IL1A (gene 3552)
Description: BSK_KF3CT_IL1a: BioMAP Diversity Plus: KF3CT Assay for Interleukin-1 alpha (IL1a) Biomarker Activity (AID 2283070). Conditions: primary human keratinocytes with fibroblasts; actives raise or lower the signal. An outline of the steps:
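Primary human keratinocyte plus foreskin fibroblast co-culture, dosed and measured at 24 h in 96-well plates. IL-1a level quantified by ELISA; bidirectional fit relative to DMSO.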

Read-out in test [7]: TIMP metallopeptidase inhibitor 2 (TIMP2), TIMP2 (gene 7077)
Description: BSK_KF3CT_TIMP2: BioMAP Diversity Plus: KF3CT Assay for TIMP metallopeptidase inhibitor 2 (TIMP2) Biomarker Activity (AID 2283071). The following applies: primary human keratinocytes with fibroblasts; actives raise or lower the signal. An outline of the steps:
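Cells: human keratinocytes co-cultured with foreskin fibroblasts. Treat with chemical, 24 h. Measure TIMP-2 by ELISA; fit curves bidirectionally vs DMSO baseline.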

Read-out in test [8]: Transforming growth factor beta 1 (TGFb1), TGFB1 (gene 7040)
Briefly: BSK_KF3CT_TGFb1: BioMAP Diversity Plus: KF3CT Assay for Transforming growth factor beta 1 (TGFb1) Biomarker Activity (AID 2283072). The following applies: primary human keratinocytes with fibroblasts; actives raise or lower the signal. Summed up: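 Primary human skin cells (keratinocytes, foreskin fibroblasts) were co-cultured, exposed to test chemical and sampled at 24 h. TGF-b1 levels were measured by ELISA and fitted bidirectionally relative to DMSO.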

Read-out in test [9]: Matrix Metallopeptidase 9 (MMP9), MMP9 (gene 4318)
Briefly: BSK_KF3CT_MMP9: BioMAP Diversity Plus: KF3CT Assay for Matrix Metallopeptidase 9 (MMP9) Biomarker Activity (AID 2283074).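 As to AC50: MMP9 protein level quantified by ELISA in the co-culture.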 The following applies: primary human keratinocytes with fibroblasts; actives raise or lower the signal. Summed up:
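Human keratinocyte and foreskin fibroblast co-culture exposed to chemicals for 24 h; MMP9 biomarker measured by ELISA, bidirectional fitting relative to DMSO; cytotoxicity tracked by SRB total protein staining in parallel cultures.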

Read-out in test [10]: urokinase plasminogen activator (uPA), PLAU (gene 5328)
Description: BSK_KF3CT_uPA: BioMAP Diversity Plus: KF3CT Assay for urokinase plasminogen activator (uPA) Biomarker Activity (AID 2283075). The following applies: primary human keratinocytes with fibroblasts; actives raise or lower the signal. Summed up:
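Primary human keratinocyte/foreskin fibroblast co-culture exposed to chemical; uPA measured by ELISA at 24 h. Bidirectional fit versus DMSO, with parallel SRB total-protein staining for cytotoxicity.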

Read-out in a further test: CD40, CD40 (gene 958)
Briefly: BSK_LPS_CD40: BioMAP Diversity Plus: LPS Assay for CD40 Biomarker Activity (AID 2283076). The following applies: primary human HUVEC with PBMC; actives raise or lower the signal. An outline of the steps: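 Cells were dosed, incubated 24 h, then assayed for CD40 by ELISA. Gain or loss of signal was analysed relative to DMSO controls. The culture paired human umbilical vein endothelium with peripheral blood mononuclear cells.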

Read-out in test [11]: E-selectin (Homo sapiens) (UniProt P16581)
Briefly: BSK_LPS_Eselectin: BioMAP Diversity Plus: LPS Assay for Eselectin Biomarker Activity (AID 2283077). Conditions: primary human HUVEC with PBMC; actives raise or lower the signal. Summed up:
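Primary human vascular co-culture (endothelium plus PBMC) was dosed with chemical, then E-selectin quantified by ELISA at 24 h. Endpoint values derive from bidirectional curve fitting relative to DMSO.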

Read-out in test [12]: Interleukin-8 (IL8), CXCL8 (gene 3576)
Description: BSK_LPS_IL8: BioMAP Diversity Plus: LPS Assay for Interleukin-8 (IL8) Biomarker Activity (AID 2283078). The following applies: primary human HUVEC with PBMC; actives raise or lower the signal. An outline of the steps: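 Readout is IL-8 by ELISA, taken 24 h after compounds were added to LPS-stimulated endothelial/PBMC co-cultures. Both increases and decreases relative to DMSO control were scored through bidirectional fitting.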

Test [13] is described as follows: BSK_LPS_SRB: Viability Assessment in the BioMAP Diversity Plus: LPS Assay (AID 2283079).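 Also: total protein by sulforhodamine B absorbance as a cytotoxicity measure; measured one day after compound addition; fitted in both directions against DMSO so loss or gain of signal counts.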 The following applies: primary human HUVEC with PBMC. An outline of the steps: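 Readout is SRB absorbance at 560 nm (0.1% stain, TCA-fixed parallel cultures) as a total-protein cytotoxicity measure. Cells: primary human umbilical vein endothelium plus peripheral blood mononuclear cells, 24 h after chemical exposure; DMSO served as baseline.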

Read-out in test [14]: Interleukin-1 alpha (IL1a), IL1A (gene 3552)
Description: BSK_LPS_IL1a: BioMAP Diversity Plus: LPS Assay for Interleukin-1 alpha (IL1a) Biomarker Activity (AID 2283080). Conditions: primary human HUVEC with PBMC; actives raise or lower the signal. An outline of the steps:
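ELISA read-out of IL-1 alpha from a human primary vascular co-culture (endothelium plus PBMC) under LPS, sampled 24 hours post-dosing. Activity was fitted in both directions relative to DMSO controls.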

Read-out in test [15]: Monocyte Chemoattractant Protein-1 (MCP1), CCL2 (gene 6347)
Briefly: BSK_LPS_MCP1: BioMAP Diversity Plus: LPS Assay for Monocyte Chemoattractant Protein-1 (MCP1) Biomarker Activity (AID 2283081).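 As to AC50: secreted MCP-1 protein quantified by ELISA in culture supernatant.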 The following applies: primary human HUVEC with PBMC; actives raise or lower the signal. An outline of the steps: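 Human endothelial–PBMC co-cultures were dosed with chemical, then LPS-driven MCP-1 levels were quantified by ELISA at 24 h. Activity in either direction was fitted versus DMSO negative control.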

Read-out in test [16]: Vascular cell adhesion molecule 1 (VCAM1), VCAM1 (gene 7412)
Description: BSK_hDFCGF_VCAM1: BioMAP Diversity Plus: hDFCGF Assay for Vascular cell adhesion molecule 1 (VCAM1) Biomarker Activity (AID 2283065). The following applies: primary human foreskin fibroblasts; actives raise or lower the signal. Summed up: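 Human foreskin fibroblast primary cells, chemical exposure 24 h; VCAM-1 by ELISA; bidirectional fit, DMSO = negative control/baseline.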

Read-out in test [17]: C-C motif chemokine 2 (Homo sapiens) (UniProt P13500)
Description: BSK_KF3CT_MCP1: BioMAP Diversity Plus: KF3CT Assay for Monocyte Chemoattractant Protein 1 (MCP1/CCL2) Biomarker Activity (AID 2283073). Conditions: primary human keratinocytes with fibroblasts; actives raise or lower the signal. Summed up: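 ELISA readout of MCP-1 after 24 h chemical dosing of a human skin primary co-culture of keratinocytes and foreskin fibroblasts. Activity was fitted in both directions against DMSO.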

Read-out in test [18]: Plasminogen activator inhibitor-1 (PAI1), SERPINE1 (gene 5054)
Briefly: BSK_hDFCGF_PAI1: BioMAP Diversity Plus: hDFCGF Assay for Plasminogen activator inhibitor-1 (PAI1) Biomarker Activity (AID 2283066). Conditions: primary human foreskin fibroblasts; actives raise or lower the signal. Summed up:
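Primary dermal fibroblasts (human foreskin), hDFCGF system; compound 24 h; PAI-1 by ELISA; bidirectional fit vs DMSO control.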

The source made the active and inactive calls. The calls were made as follows: active = hit-call score of the fitted dose curve at least 0.9, where 1 is the maximum; inactive = score below 0.9.

Chain of E-selectin (Homo sapiens) (P16581 whole entry, looked up): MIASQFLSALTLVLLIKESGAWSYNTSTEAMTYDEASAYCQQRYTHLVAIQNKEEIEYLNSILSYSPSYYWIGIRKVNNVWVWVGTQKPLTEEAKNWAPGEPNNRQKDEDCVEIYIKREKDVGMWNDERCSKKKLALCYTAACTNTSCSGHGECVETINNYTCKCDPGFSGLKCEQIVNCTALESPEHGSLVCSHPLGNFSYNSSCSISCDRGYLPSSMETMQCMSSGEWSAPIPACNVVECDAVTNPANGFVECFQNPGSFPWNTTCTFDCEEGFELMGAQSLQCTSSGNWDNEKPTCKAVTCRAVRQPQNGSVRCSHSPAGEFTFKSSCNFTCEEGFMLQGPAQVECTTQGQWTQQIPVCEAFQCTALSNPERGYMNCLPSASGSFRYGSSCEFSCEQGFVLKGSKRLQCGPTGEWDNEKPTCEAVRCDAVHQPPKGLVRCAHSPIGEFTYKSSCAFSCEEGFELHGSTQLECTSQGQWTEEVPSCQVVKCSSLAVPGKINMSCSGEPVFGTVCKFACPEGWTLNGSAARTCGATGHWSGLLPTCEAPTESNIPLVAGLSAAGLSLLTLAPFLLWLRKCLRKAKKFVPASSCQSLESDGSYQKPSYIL

What is called AC50 is the concentration giving half of the maximal activity seen. Take `CCC[CH2][Sn]([Cl])([CH2]CCC)[CH2]CCC`: the AC50 in test [1] was 0.148 µM (active); in [2] it was 0.369 µM (active); in test [3], 0.148 µM (active); in [4] it was 0.342 µM (active); in test [5], 0.422 µM (active); in [6], 0.294 µM (active). For the same compound, the AC50 in test [7] was 0.246 µM (active); in test [8], 0.692 µM (active); in test [9] it was 0.292 µM (active); in [10] it was 0.148 µM (active); with CD40, CD40 (gene 958) it was 0.148 µM (active); in test [11], 0.148 µM (active). Also, the AC50 is 0.148 µM (active) in [12], 0.269 µM (active) in test [13], 0.344 µM (active) in [14] and 0.148 µM (active) in [15].
Take `N#CC(Br)(Br)C(N)=O`: the outcome in [1], in [2], in test [16], in [3], in test [4] and in test [5] was inactive. The result in test [6], in test [7], in test [8], in test [17], in [9] and in test [10] was inactive. Moreover, the outcome in the test with CD40, CD40 (gene 958) is “inactive”; in [11] it was “inactive”; in [12], “inactive”; in test [13], “inactive”; in [14], “inactive”; in [15], “inactive”.
Regarding `Clc1ccc(C(c2ccc(Cl)cc2)C(Cl)Cl)cc1`, the AC50 in test [1] is 11.2 µM (active); in test [2], 11.8 µM (active); in [16] it was 9.19 µM (active); in test [3], 15.5 µM (active); in test [4], 13.9 µM (active); in test [5], 12.8 µM (active). Also, the AC50 in [6] is 13.8 µM (active); in test [7], 11.2 µM (active); in test [8], 9.57 µM (active); in test [17] it was 10.4 µM (active); in [9], 10.2 µM (active); in [10] it was 11.6 µM (active). For the same compound, the AC50 is 29 µM (active) in the test with CD40, CD40 (gene 958); 30.3 µM (active) in test [11]; 28.6 µM (active) in [14]; 35.2 µM (active) in test [15].
Regarding `Nc1ccc(Cl)cc1N`, the outcome in test [1], in test [2], in test [18], in test [3], in test [4] and in [5] was inactive. In addition, the outcome is “inactive” in [6]; “inactive” in [7]; “inactive” in test [8]; “inactive” in test [17]; “inactive” in [10]; “inactive” with CD40, CD40 (gene 958). Further, the result in test [12], in test [13], in [14] and in [15] was inactive. Besides, the AC50 in test [9] is 8.99 µM (active); in [11], 4.45 µM (active).

Values taken from PubChem BioAssay (EPA / NIEHS).
